Bioassay records: PubChem, National Center for Advancing Translational Sciences (NCATS)
PLK1 PBD block = inhibitors of human PLK1 polo-box domain binding; P53350; AID 720504; Potency, µM, for the others: max response, negative = inhibition, most hits filed as inhibitors; actives 2.8% (n = 360,000); Plk1 PBD binding of FITC phosphopeptide, fluorescence polarization; also: potency is read from the fitted curve at half-maximal effect; series mostly up to about 57 µM; nearly all actives have a fitted effect of over 65% in size
Target sequence (P53350 whole entry, looked up, the tested form may be a part): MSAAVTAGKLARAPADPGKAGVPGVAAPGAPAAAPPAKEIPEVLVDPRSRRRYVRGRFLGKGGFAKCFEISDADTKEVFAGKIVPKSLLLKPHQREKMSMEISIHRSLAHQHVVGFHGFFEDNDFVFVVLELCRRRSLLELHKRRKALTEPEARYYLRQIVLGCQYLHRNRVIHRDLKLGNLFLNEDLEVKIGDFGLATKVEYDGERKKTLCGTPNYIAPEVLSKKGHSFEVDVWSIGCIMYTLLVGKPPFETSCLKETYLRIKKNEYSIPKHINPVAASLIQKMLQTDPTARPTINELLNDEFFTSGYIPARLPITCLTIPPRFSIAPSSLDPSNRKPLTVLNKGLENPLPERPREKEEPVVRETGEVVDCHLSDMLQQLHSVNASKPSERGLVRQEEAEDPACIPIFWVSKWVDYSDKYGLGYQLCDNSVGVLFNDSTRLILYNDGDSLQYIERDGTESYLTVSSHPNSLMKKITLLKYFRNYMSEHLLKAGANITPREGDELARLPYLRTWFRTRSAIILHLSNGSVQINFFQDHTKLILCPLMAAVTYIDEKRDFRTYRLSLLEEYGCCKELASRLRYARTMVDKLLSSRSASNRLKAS
CCT chaperon mod = modulators of cytosolic chaperonin (CCT/TRiC) activity; purified chaperonin ATPase assay, HTRF ADP detection, 30 min; activity change, % (test concentration not listed), hits read low; actives 0.3% (n = 360,000); AID 651819; in the data active = activity change below about -30%
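ATPase activity: ADP formed was measured by HTRF Transcreener (665/615 nm ratio) after 30 min at 37 deg C with 10 uM ATP. Compounds screened at one 76 uM concentration against 40 or 20 nM TRiC in Tris pH 7.4/KCl/MgCl2/DTT buffer.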
VDR inhibitor = inhibitors of human vitamin D receptor; P11473; VDR-SRC2-3 peptide fluorescence polarization, 2 h; Potency, µM, for the others: max response, negative = inhibition, usual class: inhibitors; actives 0.93% (n = 400,000); AID 504847; also: potency is read from the fitted curve at half-maximal effect
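Two reagent solutions held at 4 deg C in the dark were dispensed, compounds pinned at 23 nl, and the mixture incubated 2 h at room temperature. Read-out: fluorescence polarization of VDR–SRC2-3 peptide binding.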
Sfp PPTase inh = blocks B. subtilis Sfp PPTase activity; actives 3.5% (n = 310,000); Biochemical Sfp PPTase activity, qHTS; Potency, µM, for inactives: largest response in the series, negative = inhibition, most hits filed as inhibitors;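 also: the enzyme is Sfp with the accession as filed and its product quenches rhodamine fluorescence; potency is read from the fitted curve at half-maximal effect; 0% = enzyme reaction without inhibitor and -100% = no enzyme wells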
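Compounds were incubated with enzyme (final 15 nM) for 15 min at room temperature before substrate addition started the reaction. Fluorescence at 525 nm excitation, 598 nm emission was recorded immediately and after 30 minutes.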
Mm-Cpn inhibitor = blocks the Methanococcus maripaludis chaperonin Mm-Cpn; purified Mm-Cpn ATPase, ADP Transcreener TR-FRET; Potency, µM (titrated, usually from 76.9 µM), inactives show at the highest dose activity, negative = inhibition, actives largely listed as inhibitors; actives 0.031% (n = 330,000); also: potency is read from the fitted curve at half-maximal effect; nearly all actives have a fitted effect of over 80% in size
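ATP (10 uM final) was added to archaeal chaperonin (25 nM final) after 10 min exposure to test compound at 37°C; after 30 min further incubation, ADP was detected by competitive TR-FRET.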
G9a block = blocks human histone lysine methyltransferase G9a | Potency, µM (series often up to 102 µM), for inactives: at the top dose activity, negative = inhibition, actives largely listed as inhibitors | G9a H3K9 monomethylation, AlphaScreen, 2 h | Q96KQ7 | actives 8.8% (n = 350,000); also: potency is read from the fitted curve at half-maximal effect; nearly all actives have a fitted effect of over 75% in size
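Using a bead-based AlphaScreen, monomethylated H3K9 product from 2 h room-temperature reactions (G9a 20 nM, peptide 500 nM, SAM 20 uM) was detected with 0.5 ug/mL rabbit anti-H3K9me1 antibody.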
* = called active by the depositor; ? = inconclusive; . = no result shown; [ ] = remark or other dose. In the library only some 10% were active in any assay of this set; here they are far more common. Unless noted, calls follow the shape of the dose curve; as a rule, active = well fitted curve in the direction sought with a large enough effect; inconclusive = small, poorly fitted or top-dose-only effect, or another doubt; inactive = no such curve, though single readings can be large; an effect the other way counts as inactive or inconclusive. Unless noted, % is scaled to controls: 0 for no effect and ±100 for the full control effect.

SMILES	PLK1 PBD block	CCT chaperon mod	VDR inhibitor	Sfp PPTase inh	Mm-Cpn inhibitor	G9a block
O=C(NNC(=O)C1C2CCCCC21)c1coc(=O)c(Br)c1 (configuration not stated)	-23.8%	-2.4	-27.8%	0.2%	-1.9%	44.7µM*
Cc1cc(O)c(NC(=O)c2ccco2)cc1C	-3.8%	1.0	1.3%	-10.0%	1.0%	8.91µM*
O=C(Nc1ccc2c(c1)C(=O)c1ccccc1-2)c1ccccc1	1.9%	-0.7	10.4%	.	.	.
O=C(C[n+]1cc(-c2ccc(Cl)cc2)n2c1CCC2)N1c2ccccc2Sc2ccccc21	-1.8%	-0.7	0.8%	?	-0.3%	?
COC(=O)c1ccccc1NC1CC(=O)N(c2c(C)cccc2C)C1=O (configuration not stated)	-9.1%	-0.1	0.1%	28.2µM*	-17.6%	?
O=C(CCN1CCCCC1)Nc1ccc2c(c1)C(=O)c1ccc(NC(=O)CCN3CCCCC3)cc1C2=O	.	.	0.3%	18.3%	.	?
CCOC(=O)C1CCCN(Cc2ccccc2Cl)C1 (configuration not stated)	-1.1%	-3.9	7.9%	-14.8%	-0.6%	11.2µM*
O=C1C=CC(=Nc2ccc(F)cc2)O1	?	-0.9	79.4µM*	.	.	.
Cc1cc(C)c(NC(=O)/C=C\C(=O)O)c([N+](=O)[O-])c1	-19.6%	1.4	12.2%	?	0.6%	3.55µM*
COc1ccc(C2=CC(=O)CC(c3ccc(OC)cc3)C2)cc1 (configuration not stated)	-15.9%	-1.2	8.0%	-0.7%	-1.7%	-2.8%
CS(=O)(=O)c1ccc2nc(NC(=O)c3ccco3)sc2c1	-2.7%	-1.4	0.1%	2.4%	0.2%	?
COc1cc(C(c2c(C)[nH][nH]c2=O)c2c(C)[nH][nH]c2=O)cc([N+](=O)[O-])c1O	26.7µM*	-0.6	-15.1%	-14.4%	-1.5%	?
N=c1c2c(ncn1Cc1ccco1)Oc1cc(O)ccc1C2c1ccccc1 (configuration not stated)	-25.4%	-2.9	-17.1%	-20.2%	1.6%	.
Cc1ccc(NC(=O)Nc2nnc(N3CCCCC3)s2)c(C)c1	.	.	16.0%	.	.	?
COc1cc(S(=O)(=O)N(Cc2cccnc2)Cc2ccco2)ccc1-n1cnnn1	-3.1%	2.0	-6.4%	0.6%	-0.4%	5.62µM*
C=CCc1ccccc1OCCn1ccnc1	-3.2%	0.7	6.9%	-4.9%	-2.8%	8.91µM*
Cc1noc(NS(=O)(=O)c2ccc(N/C=C/C(=O)c3ccncc3)cc2)c1C	-12.0%	-4.4	9.9%	1.9%	2.6%	-41.7%[59 µM]
CCOC(=O)CSc1nc(N)c(C#N)cc1C#N	-15.0%	-0.9	-6.1%	-3.0%	-2.3%	?
Cc1ccccc1-n1c(=O)cc(N2CCc3ccccc32)[nH]c1=O	-19.2%	0.1	-6.5%	56.2µM*	1.9%	18.8%[59 µM]
CCOc1ccc(-c2nn3c(-c4cc(-c5ccccc5)n[nH]4)nnc3s2)cc1	.	.	-12.1%	.	.	.
CN(C)c1ccc(C2NCCS2)cc1 (configuration not stated)	-29.7%	0.7	?	-2.1%	-0.2%	?
COc1ccc(Nc2c([N+](=O)[O-])ccc3c2=NC2(CCCCC2)N=3)cc1	1.7%	1.3	-2.7%	-3.1%	-2.2%	10µM*
COc1ccc(C2CC(c3c(-c4ccccc4)c4cc(Cl)ccc4[nH]c3=O)=NN2S(C)(=O)=O)cc1 (configuration not stated)	-2.4%	0.6	-0.4%	3.3%	1.3%	2.2%[12.7 µM]
Cc1ccc(C2NCCS2)cc1 (configuration not stated)	2.2%	-1.1	-10.2%	-13.2%	-1.7%	44.7µM*
O=S(=O)(O)c1ccc(N=NNc2ccc(Br)cc2)cc1	-4.8%	-3.9	-22.1%	13.3%	0.1%	25.1µM*
SMILES	PLK1 PBD block	CCT chaperon mod	VDR inhibitor	Sfp PPTase inh	Mm-Cpn inhibitor	G9a block
CC(=O)Nc1nonc1-c1nnc(SCC(=O)Nc2ccc(C)cc2)n1-c1ccccc1	.	.	7.9%	.	.	-3.6%[59 µM]
COc1cc(C(=O)NCCc2ccc(F)cc2)c([N+](=O)[O-])cc1OC	13.4µM*	-0.2	1.9%	6.8%	2.0%	14.1%[59 µM]
CCOc1cc(C(c2c(C)[nH][nH]c2=O)c2c(C)[nH][nH]c2=O)ccc1OCc1ccc([N+](=O)[O-])cc1	?	-0.1	?	3.2%	0.1%	?
COc1cc(C(=O)NC(=S)Nc2ccc(N3CCCC3)cc2)cc(OC)c1OC	-3.6%	-2.1	-19.7%	?	0.6%	31.6µM*
Nc1ncnc2c1ncn2CCOc1ccccc1	-3.7%	-30.9*	11.0%	-1.5%	0.8%	8.7%[59 µM]
Cc1nn(C)c(C)c1CCNC(=O)Nc1cccc(Cl)c1C	.	.	-5.8%	.	.	29.0%[59 µM]
O=C(c1ccco1)N1CCN(c2nc3ccccc3n3nnnc23)CC1	-12.5%	0.5	-4.9%	?	-1.4%	0.3%[59 µM]
CC(=O)Nc1cccc(NC(=O)Cc2csc(COc3cccc(C)c3)n2)c1	.	.	3.3%	.	.	-3.4%[59 µM]
O=C(Cn1cc(S(=O)(=O)Cc2cccc(F)c2)c2ccccc21)N1CCOCC1	-12.5%	-1.1	1.1%	56.2µM*	-3.2%	.
COc1ccc(C(=S)N2CCC(C(N)=O)CC2)cc1Br	18.9µM*	-2.2	-7.3%	39.8µM*	1.3%	?
Cc1noc(NS(=O)(=O)c2ccc(N/C=C\C(=O)c3ccncc3)cc2)c1C	-5.9%	0.9	0.6%	10.2%	-2.4%	50.1µM*
CN(C(=O)C1CCCO1)c1nnc(-c2cnccn2)s1 (configuration not stated)	-3.7%	-13.2	-9.0%	16.6%	0.3%	-7.4%
Cc1cnc(NC(=O)c2cccc(S(=O)(=O)N3CCOCC3)c2)s1	4.3%	-1.1	0.6%	.	-1.7%	7.08µM*
COc1cc(C2C(C(=O)c3ccc(C)o3)=C(O)C(=O)N2c2cc(C)on2)ccc1O (configuration not stated)	-7.8%	-11.0	-8.2%	7.6%	-0.5%	44.7µM*
O=C(COC(=O)c1cncc(Br)c1)Nc1ccc(N2CCCCC2)cc1	-0.8%	-0.4	-20.2%	.	-0.9%	?
CC(=O)Nc1ccc(NC2=C/C(=N/S(=O)(=O)c3cccs3)c3ccccc3C2=O)cc1	-9.7%	0.6	-11.1%	-6.5%	-2.0%	44.7µM*
COc1ccc2oc(-c3cccc(NC(=O)c4ccc(C#N)cc4F)c3)nc2c1	.	.	-7.7%	.	.	5.0%[59 µM]
CCOc1ccc(C(=O)CCC(=O)O)cc1	0.2%	0.4	3.0%	13.8%	-0.8%	-10.8%
